{
  "source": "PubChem BioAssay (NCATS)",
  "note": "Results filed as inconclusive are left out. Calls of active or inactive are those of the source. The call rests on the fitted dose curve. On the % scale 0 is the no-effect control and ±100 the full control effect; potency means the concentration at half of the fitted maximal effect.",
  "data": [
    {"assay": "Confirmatory qHTS to identify inhibitors of SARS-CoV-2 cell entry (AID 1645844); further: nearly all actives have a fitted effect of over 45% in size", "conditions": "SARS-CoV-2 pseudotyped particle cell entry, luciferase; series mostly up to 57.2 µM; activity, negative = inhibition: at the top concentration", "text": "Assay Provider: Wei Zheng, Ph.D.\nNational Center for Advancing Translational Sciences, National Institute of Health, Rockville, MD.\nSARS-CoV-2 spike protein, within the viral envelope, mediates viral attachment and infection of host cells. The SARS-CoV-2 spike protein specifically binds to the host receptor ACE2 (Angiotensin-converting enzyme 2). This interaction promotes endocytosis of the viral particle, additional events lead to viral-host cell membrane fusion and release of the viral contents, allowing viral replication.\nWhile SARS-CoV-2 requires BSL-3 facilities for live virus work, pseudotyped partices (PP) that incorporate SARS-CoV-2 spike proteins without replication elements could facilitate studies on viral entry mechanisms in a BSL-2 setting. This PP cell entry assay could also enable screening of small molecule compound libraries in BSL-2 setting to identify inhibitors of SARS-CoV-2 cell entry.\nSEQUENCE No. (e.g., 1, 2, 3, etc.); […] (e.g., Cells, Incubation, Reagent, etc.); VALUE and DESCRIPTION.\n1. Cells. Seed 1500 HEK293-ACE2 cells (Expi293F with stable expression of human ACE2) in 2 uL/well media (DMEM, 10% FBS, 1x L-glutamine, 1x Pen/Strep, 1 ug/ml puromycin) in white 1536-well assay plates (Greiner #782073).\n2. Incubation. Incubate at 37C with 5% CO2 overnight (~16 h).\n3. Compounds. Dispense 23 nL/well compounds in DMSO via pin transfer.\n4. Incubation. Incubate for 1 hr at 37C 5% CO2.\n5. Reagent. Dispense 2 uL/well of SARS-CoV-2-S pseudotyped particles (PP). [a] PPs are produced with murine leukemia virus pseudotyping). [b] SARS-CoV-2-S is Wuhan-Hu-1 sequence (BEI #NR-52420) with C-terminal 19 amino acid truncation.\n6. Centrifugation. […]\n7. Incubation. Incubate at for 48 hr at 37C 5% CO2\n8. Centrifugation. Remove supernatant with gentle centrifugation using a Blue Washer (BlueCat Bio).\n9. Reagent. Dispense 4 uL/well of Bright-Glo Luciferase detection reagent (Promega #E2620).\n10. Incubation. Incubate for 5 min at room temperature.\n11. Detection. Read luminescence signal (Viewlux plate reader, PerkinElmer). Data was normalized with wells containing SARS-CoV-2-S PP as 100%, and wells containing bald PP (no fusion protein) as 0%.", "values": [
      {"smiles": "COc1ccc(F)c(F)c1C(=O)c1cnc(NC2CCN(S(C)(=O)=O)CC2)nc1N", "Potency": "68.1 nM (active)"},
      {"smiles": "N#CC(c1ccc(Cl)cc1)c1c(Cl)cc(-n2ncc(=O)[nH]c2=O)cc1Cl", "note": "(stereo not given)", "Potency": "13.6 nM (active)"},
      {"smiles": "O=C(O)c1ccc(Nc2ncc3c(n2)-c2ccc(Cl)cc2C(c2c(F)cccc2F)=NC3)cc1", "Potency": "242 nM (active)"},
      {"smiles": "Cc1cccc(Nc2nc(-c3ccncc3)cs2)c1", "Potency": "4290 nM (active)"},
      {"smiles": "COC(=O)Nc1ccc(-c2nc(N3CCOCC3)c3cnn(C4CCN(Cc5cccnc5)CC4)c3n2)cc1", "Potency": "5410 nM (active)"},
      {"smiles": "COc1ccc(S(=O)(=O)Nc2cccnc2Nc2ccc(O)cc2)cc1", "Potency": "1210 nM (active)"},
      {"smiles": "CC(C)c1cnn2c(NCc3ccccc3)cc(N[C@@H](CO)[C@H](O)CO)nc12", "Potency": "607 nM (active)"},
      {"smiles": "Cc1cc(C(=O)N2CCN(c3cccc(Cl)c3)CC2)n(-c2ccccc2)n1", "Potency": "6810 nM (active)"},
      {"smiles": "O=C(Cc1ccc(-c2ccc(OCCN3CCOCC3)cc2)cn1)NCc1ccccc1", "Potency": "136 nM (active)"},
      {"smiles": "CO[C@@H]1[C@@H](OC2OC(C)C(OC3CC(C)(O)C(OC(=O)CC(C)C)C(C)O3)C(N(C)C)C2O)[C@@H](CC=O)C[C@@H](C)C(=O)/C=C\\C2O[C@H]2C[C@@H](C)OC(=O)C[C@H]1OC(C)=O", "note": "(stereo not given in full)", "Potency": "15.2 nM (active)"},
      {"smiles": "COc1cc([C@@H]2c3cc4c(cc3[C@H](O)[C@H]3COC(=O)[C@@H]23)OCO4)cc(OC)c1OC", "Potency": "12100 nM (active)"},
      {"smiles": "N#CC1(c2cccc(C(=O)Nc3cc(Oc4ccc5nc(NC(=O)C6CC6)sc5n4)ccc3F)c2Cl)CC1", "Potency": "2710 nM (active)"},
      {"smiles": "Nc1ccc(C(=O)Nc2cccc(-c3nc(N4CCOCC4)c4oc5ncccc5c4n3)c2)cn1", "Potency": "192 nM (active)"},
      {"smiles": "O=C1NCCc2[nH]c(-c3ccncc3)cc21", "Potency": "9610 nM (active)"},
      {"smiles": "COc1cc([C@@H]2c3cc4c(cc3[C@@H](O[C@@H]3O[C@@H]5CO[C@@H](C)O[C@@H]5[C@H](O)[C@@H]3O)[C@H]3COC(=O)[C@H]23)OCO4)cc(OC)c1O", "Potency": "541 nM (active)"},
      {"smiles": "COc1cc2c(cc1Cc1cccc(Cl)c1F)c(=O)c(C(=O)O)cn2[C@H](CO)C(C)C", "Potency": "60.7 nM (active)"},
      {"smiles": "C[C@H]1CCC/C=C/C2C[C@H](O)C[C@H]2[C@H](O)/C=C/C(=O)O1", "note": "(stereo not given in full)", "Potency": "857 nM (active)"},
      {"smiles": "CO[C@@H]1C(N(C)C(=O)c2ccccc2)C[C@H]2O[C@]1(C)n1c3ccccc3c3c4c(c5c6ccccc6n2c5c31)C(=O)NC4=O", "note": "(stereo not given in full)", "Potency": "21500 nM (active)"},
      {"smiles": "CC(C)[C@H](CO)Nc1nc(Nc2cccc(Cl)c2)c2ncn(C(C)C)c2n1", "Potency": "8570 nM (active)"},
      {"smiles": "COC(=O)C[C@](O)(CCCC(C)(C)O)C(=O)O[C@@H]1C(OC)=C[C@]23CCCN2CCc2cc4c(cc2[C@H]13)OCO4", "Potency": "136 nM (active)"},
      {"smiles": "Cc1c(-c2ccc(O)cc2)n(Cc2ccc(OCCN3CCCCCC3)cc2)c2ccc(O)cc12", "Potency": "15200 nM (active)"},
      {"smiles": "COc1cc(C)c(Sc2cnc(NC(=O)c3ccc(CNC(C)C(C)C)cc3)s2)cc1C(=O)N1CCN(C(C)=O)CC1", "note": "(stereo not given)", "Potency": "9610 nM (active)"},
      {"smiles": "O=C(NCCCCN1CCOCC1)c1cc2ccccc2o1", "activity, negative = inhibition": "-26.1% (inactive)"},
      {"smiles": "NC(=O)c1cccc2cn(-c3ccc([C@@H]4CCCNC4)cc3)nc12", "Potency": "4290 nM (active)"},
      {"smiles": "CC(=O)[C@H]1CC[C@H]2[C@@H]3CCC4=CC(=O)CC[C@]4(C)[C@H]3CC[C@]12C", "Potency": "24100 nM (active)"},
      {"smiles": "CNC(=O)c1nn(C)c2c1C(C)(C)Cc1cnc(Nc3ccc(N4CCN(C)CC4)cc3)nc1-2", "Potency": "3040 nM (active)"},
      {"smiles": "C[C@@]1(C(=O)Nc2ccc(F)nc2)CCCN1c1nc(Nc2cc(C3CC3)[nH]n2)c2cccn2n1", "Potency": "171 nM (active)"},
      {"smiles": "CN1C(=O)C[C@H](C(=O)N[C@@H](Cc2cnc[nH]2)C(=O)N2CCC[C@@H]2C(N)=O)NC1=O", "Potency": "19200 nM (active)"},
      {"smiles": "CCN(CC)CCOCCOC(=O)C(CC)(CC)c1ccccc1", "activity, negative = inhibition": "-37.1% (inactive)"},
      {"smiles": "COC(=O)[C@H]1[C@H]2C[C@@H]3c4[nH]c5ccccc5c4CCN3C[C@H]2C[C@@H](OC(=O)c2cc(OC)c(OC)c(OC)c2)[C@@H]1OC", "activity, negative = inhibition": "-16.9% (inactive)"},
      {"smiles": "O=C(NC1CC1)c1cccc(-c2ccc3c(NC(=O)C4CC4)n[nH]c3c2)c1", "Potency": "17100 nM (active)"},
      {"smiles": "CC(=O)O[C@H]1C(=O)[C@@]2(C)C([C@H](OC(=O)c3ccccc3)[C@]3(O)C[C@H](OC(=O)[C@H](O)[C@@H](NC(=O)c4ccccc4)c4ccccc4)C(C)=C1C3(C)C)[C@]1(OC(C)=O)CO[C@@H]1C[C@@H]2O", "note": "(stereo not given in full)", "Potency": "42.9 nM (active)"},
      {"smiles": "CC(C)c1nn(-c2c(Cl)cccc2Cl)c2nc(Cc3ccc(OCCO)cc3)[nH]c(=O)c12", "Potency": "34.1 nM (active)"},
      {"smiles": "CCN(CCO)CCCOc1ccc2c(Nc3cc(CC(=O)Nc4cccc(F)c4)[nH]n3)ncnc2c1", "Potency": "681 nM (active)"},
      {"smiles": "CCC(c1ccc(O)cc1)C(CC)c1ccc(O)cc1", "note": "(stereo not given)", "Potency": "27100 nM (active)"},
      {"smiles": "CC[C@]1(O)C[C@H]2CN(CCC3=c4ccccc4=N[C]3[C@@](C(=O)OC)(c3cc4c(cc3OC)N(C)[C@H]3[C@@](O)(C(N)=O)[C@H](O)[C@]5(CC)C=CCN6CC[C@]43[C@@H]65)C2)C1", "Potency": "76.4 nM (active)"},
      {"smiles": "N#Cc1c(NC(=O)c2cccc3ccccc23)sc2c1CCCC2", "Potency": "1080 nM (active)"},
      {"smiles": "CC[C@@](C)(Nc1ccnc(-c2c[nH]c3ncccc23)n1)C(=O)NCC(F)(F)F", "activity, negative = inhibition": "0% (inactive)"},
      {"smiles": "Cc1c(CN2CCN(S(C)(=O)=O)CC2)sc2c(N3CCOCC3)nc(-c3cnc(N)nc3)nc12", "Potency": "215 nM (active)"},
      {"smiles": "CN1c2ccccc2C(=O)N2CCc3c([nH]c4ccccc34)C21", "note": "(stereo not given)", "Potency": "6810 nM (active)"}
    ]}
  ]
}
